# Test results: PubChem BioAssay AID720690 (Broad Institute, 2013)
# Results with a measured potency or affinity are listed apart. Calls of active or inactive are those of the source.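 Rule for the calls: active = every repeat run showing a signal drop whose fitted half-maximal concentration is at most twice the top tested concentration; inconclusive = repeat runs disagree, or flat partial drop, or poor fit; inactive = the rest.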
# Experiment: general mammalian cell viability loss – activator set, cherry-pick, cytotoxicity control for miR-122 modulator project, dose response (AID 720690)
# Details: HEK293T viability, CellTiter-Glo luminescence, 48 h; series mostly up to 26 µM
row,SMILES,outcome
1,C/C=C/c1ccc([C@@H]2[C@@H](CO)N(Cc3ccccn3)[C@H]2CNC(=O)CC)cc1,inactive
2,CC(C)NC(=O)N1[C@H](CO)[C@@H](c2ccccc2)[C@@H]1CNC(=O)CN(C)C,inactive
3,O=C(NC[C@@H]1[C@H](c2ccccc2)[C@@H](CO)N1Cc1cccnc1)c1ccccn1,inactive
4,CN1C(=O)c2cc(NC(=O)c3cccc(C(F)(F)F)c3)ccc2OC[C@@H]2O[C@@H](CC(=O)NCCN3CCCC3)CC[C@@H]21,inactive
5,CNC(=O)C[C@H]1CC[C@@H]2[C@H](COc3ccc(NC(=O)NC(C)C)cc3C(=O)N2C)O1,inactive
6,COCCN(C[C@@H]1[C@H](c2ccccc2)[C@@H](CO)N1C(=O)C1CCC1)C(C)=O,inactive
7,CN1C(=O)c2cc(NC(=O)c3cccc(F)c3)ccc2OC[C@H]2O[C@@H](CC(=O)NC3CCC3)CC[C@H]21,inactive
8,CN1C(=O)c2cc(NC(=O)c3cc(F)cc(F)c3)ccc2OC[C@@H]2O[C@@H](CC(=O)O)CC[C@@H]21,inactive
9,CN1C(=O)c2cc(NC(=O)Nc3ccccc3Cl)ccc2OC[C@H]2O[C@H](CC(=O)O)CC[C@@H]21,inactive
10,CCCNC(=O)N1[C@H](CO)[C@@H](c2ccccc2)[C@H]1CNC(=O)c1ccccc1,inactive
11,C/C=C/c1ccc([C@H]2[C@@H](CO)N(C(=O)NC(C)C)[C@H]2CN(C)C(=O)CC)cc1,inactive
12,COc1ccc(-c2oc3ncnc(NCCCN4CCOCC4)c3c2-c2ccc(OC)cc2)cc1,inactive
13,Cn1c(NC(=O)c2ccco2)c(-c2ccccc2Cl)c(=O)c2ccccc21,inactive
14,CC(=O)Nc1ccc2c(c1)C(=O)N(C)[C@@H]1CC[C@H](CC(=O)NC3CCCCC3)O[C@H]1CO2,inactive
15,C/C=C/c1ccc([C@@H]2[C@@H](CO)N(C(=O)Cc3cccnc3)[C@H]2CNC(C)=O)cc1,inactive
16,C/C=C/c1ccc([C@H]2[C@@H](CO)N(Cc3ccccn3)[C@H]2CNC(=O)CC)cc1,inactive
17,c1cnc(N2CCN(Cc3c[nH]c4ccccc34)CC2)nc1,inactive
18,CNC(=O)C[C@@H]1CC[C@@H]2[C@@H](COc3ccc(NC(=O)c4cccc(OC)c4)cc3C(=O)N2C)O1,inactive

row,SMILES,outcome
1,CCCNC(=O)C[C@@H]1CC[C@@H]2[C@@H](COc3ccc(NC(=O)Nc4ccccc4F)cc3C(=O)N2C)O1,inactive
2,CC(=O)Nc1ccc2c(c1)C(=O)N(C)[C@H]1CC[C@H](CC(=O)NC3CCCCC3)O[C@@H]1CO2,inactive
3,CCCCN1C=C(C(=O)OC)C(c2ccccc2C(F)(F)F)C(C(=O)OC)=C1,inactive
4,CN(C)CCCNC(=O)C[C@H]1CC[C@H]2[C@H](COc3ccc(NC(=O)c4cccc(F)c4)cc3C(=O)N2C)O1,inactive
5,CCCC(=O)Nc1ccc2c(c1)C(=O)N(C)[C@@H]1CC[C@H](CC(=O)NCc3cccc(F)c3)O[C@H]1CO2,inactive
6,C[C@H]1CN([C@@H](C)CO)C(=O)c2cc(-c3ccc(C#N)cc3)cnc2O[C@H]1CN(C)C(=O)Nc1ccc(C(F)(F)F)cc1,inactive
7,O=C(NC[C@H]1[C@H](c2ccccc2)[C@H](CO)N1CC1CCCC1)c1ccncc1,inactive
8,CN1C(=O)c2cc(NC(=O)Nc3cccc(Cl)c3)ccc2OC[C@@H]2O[C@H](CC(=O)NCCc3ccncc3)CC[C@H]21,inactive
9,COc1cccc(NC(=O)Nc2ccc3c(c2)C(=O)N(C)[C@@H]2CC[C@H](CC(=O)O)O[C@H]2CO3)c1,inactive
10,CC(=O)Nc1ccc(S(=O)(=O)Nc2ccc(S(=O)(=O)Nc3nc(C)cc(C)n3)cc2)cc1,inactive
11,COC(=O)C[C@H]1CC[C@@H]2[C@H](COc3ccc(NC(=O)c4cccs4)cc3C(=O)N2C)O1,inactive
12,CCNC(=O)C[C@@H]1CC[C@H]2[C@H](COc3ccc(NC(=O)c4cccc(C(F)(F)F)c4)cc3C(=O)N2C)O1,inactive
13,NC(=O)c1csc(-c2ccncc2)n1,inactive
14,C/C=C/c1ccc([C@H]2[C@@H](CO)N[C@@H]2CN(CC)C(=O)CN2CCOCC2)cc1,inactive
15,Cc1ccc(S(=O)(=O)Nc2ccc3c(c2)C(=O)N(C)[C@@H]2CC[C@H](CC(=O)NCCc4ccncc4)O[C@@H]2CO3)cc1,inactive
16,COc1cccc(C(=O)Nc2ccc3c(c2)C(=O)N(C)[C@@H]2CC[C@@H](CC(=O)N[C@H](C)c4ccccc4)O[C@@H]2CO3)c1,inactive
17,C[C@@H]1CN([C@H](C)CO)C(=O)c2cc(NC(=O)Nc3ccc(C(F)(F)F)cc3)ccc2O[C@@H]1CN(C)CC1CCCCC1,inactive
